Experimental data reported in the supplement of paper PMC11732987, “Enantioselective OTUD7B fragment discovery through chemoproteomics screening and high-throughput optimisation” (Communications Chemistry, 2025).
Values without a mark were called inactive.

How the values were obtained:
Assay in all cases: log2 ratio of Biotin-Ahx-Ub-VS probe labelling (fragment/DMSO); higher = less target engagement (more negative = stronger competition), active = hit call of the paper (q ≤ 0.05, log2 ratio ≤ -1)
Conditions in all cases: compound concentration: 200 uM; treatment time: 3 h
[1] = molecular target: T1, USP19 (UniProt O94966)
T1 sequence (whole entry): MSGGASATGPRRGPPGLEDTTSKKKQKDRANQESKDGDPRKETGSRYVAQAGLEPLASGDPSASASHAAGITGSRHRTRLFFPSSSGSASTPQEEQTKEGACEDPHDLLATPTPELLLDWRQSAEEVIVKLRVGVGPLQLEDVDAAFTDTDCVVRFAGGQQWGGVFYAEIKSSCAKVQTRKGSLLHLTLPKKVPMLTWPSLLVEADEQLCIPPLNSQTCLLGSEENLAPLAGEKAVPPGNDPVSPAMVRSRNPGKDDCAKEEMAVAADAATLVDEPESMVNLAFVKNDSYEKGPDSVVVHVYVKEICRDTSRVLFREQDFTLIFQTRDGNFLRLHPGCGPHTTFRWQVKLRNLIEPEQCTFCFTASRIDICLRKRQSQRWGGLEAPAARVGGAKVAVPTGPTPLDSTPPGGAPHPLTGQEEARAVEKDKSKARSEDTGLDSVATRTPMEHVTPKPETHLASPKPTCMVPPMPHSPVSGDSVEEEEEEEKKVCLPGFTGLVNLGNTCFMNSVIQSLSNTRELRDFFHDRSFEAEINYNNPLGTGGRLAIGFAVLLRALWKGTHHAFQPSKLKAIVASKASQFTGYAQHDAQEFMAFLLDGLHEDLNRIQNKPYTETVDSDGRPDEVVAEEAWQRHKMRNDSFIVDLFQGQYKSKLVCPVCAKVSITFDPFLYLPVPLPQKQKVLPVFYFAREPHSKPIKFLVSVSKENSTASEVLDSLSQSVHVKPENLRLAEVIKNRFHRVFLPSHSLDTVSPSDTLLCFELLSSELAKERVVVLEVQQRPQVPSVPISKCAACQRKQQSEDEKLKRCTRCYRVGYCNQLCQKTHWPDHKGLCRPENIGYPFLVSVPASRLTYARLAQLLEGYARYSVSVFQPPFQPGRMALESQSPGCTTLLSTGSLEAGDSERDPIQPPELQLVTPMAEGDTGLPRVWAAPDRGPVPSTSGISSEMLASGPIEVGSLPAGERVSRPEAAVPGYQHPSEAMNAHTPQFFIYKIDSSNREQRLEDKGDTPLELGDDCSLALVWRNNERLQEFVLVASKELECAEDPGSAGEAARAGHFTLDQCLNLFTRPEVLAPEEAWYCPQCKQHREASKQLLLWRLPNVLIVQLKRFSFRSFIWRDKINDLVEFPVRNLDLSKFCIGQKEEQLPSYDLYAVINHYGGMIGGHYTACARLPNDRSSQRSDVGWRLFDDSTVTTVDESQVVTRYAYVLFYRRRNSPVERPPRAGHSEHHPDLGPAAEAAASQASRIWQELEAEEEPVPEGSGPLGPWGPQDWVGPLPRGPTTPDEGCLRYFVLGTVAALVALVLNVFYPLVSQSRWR
Procedure, shortened: (§1)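 Average log2 ratios of fragment over vehicle were obtained by unpaired t-test from global-median-normalised Spectronaut label-free quantities. Proteins with ≥2 unique peptides were included. HEK293T lysate (495 µg per sample) was treated in triplicate with fragment at 200 µM or vehicle for 3 h, then with Biotin-Ahx-Ub-VS at 0.5 µM final for 1 h, and labelled DUBs were NeutrAvidin-enriched and run by diaPASEF LC-MS/MS.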

[2] = molecular target: USP24 (UniProt Q9UPU5)
USP24, sequence (Q9UPU5 whole entry): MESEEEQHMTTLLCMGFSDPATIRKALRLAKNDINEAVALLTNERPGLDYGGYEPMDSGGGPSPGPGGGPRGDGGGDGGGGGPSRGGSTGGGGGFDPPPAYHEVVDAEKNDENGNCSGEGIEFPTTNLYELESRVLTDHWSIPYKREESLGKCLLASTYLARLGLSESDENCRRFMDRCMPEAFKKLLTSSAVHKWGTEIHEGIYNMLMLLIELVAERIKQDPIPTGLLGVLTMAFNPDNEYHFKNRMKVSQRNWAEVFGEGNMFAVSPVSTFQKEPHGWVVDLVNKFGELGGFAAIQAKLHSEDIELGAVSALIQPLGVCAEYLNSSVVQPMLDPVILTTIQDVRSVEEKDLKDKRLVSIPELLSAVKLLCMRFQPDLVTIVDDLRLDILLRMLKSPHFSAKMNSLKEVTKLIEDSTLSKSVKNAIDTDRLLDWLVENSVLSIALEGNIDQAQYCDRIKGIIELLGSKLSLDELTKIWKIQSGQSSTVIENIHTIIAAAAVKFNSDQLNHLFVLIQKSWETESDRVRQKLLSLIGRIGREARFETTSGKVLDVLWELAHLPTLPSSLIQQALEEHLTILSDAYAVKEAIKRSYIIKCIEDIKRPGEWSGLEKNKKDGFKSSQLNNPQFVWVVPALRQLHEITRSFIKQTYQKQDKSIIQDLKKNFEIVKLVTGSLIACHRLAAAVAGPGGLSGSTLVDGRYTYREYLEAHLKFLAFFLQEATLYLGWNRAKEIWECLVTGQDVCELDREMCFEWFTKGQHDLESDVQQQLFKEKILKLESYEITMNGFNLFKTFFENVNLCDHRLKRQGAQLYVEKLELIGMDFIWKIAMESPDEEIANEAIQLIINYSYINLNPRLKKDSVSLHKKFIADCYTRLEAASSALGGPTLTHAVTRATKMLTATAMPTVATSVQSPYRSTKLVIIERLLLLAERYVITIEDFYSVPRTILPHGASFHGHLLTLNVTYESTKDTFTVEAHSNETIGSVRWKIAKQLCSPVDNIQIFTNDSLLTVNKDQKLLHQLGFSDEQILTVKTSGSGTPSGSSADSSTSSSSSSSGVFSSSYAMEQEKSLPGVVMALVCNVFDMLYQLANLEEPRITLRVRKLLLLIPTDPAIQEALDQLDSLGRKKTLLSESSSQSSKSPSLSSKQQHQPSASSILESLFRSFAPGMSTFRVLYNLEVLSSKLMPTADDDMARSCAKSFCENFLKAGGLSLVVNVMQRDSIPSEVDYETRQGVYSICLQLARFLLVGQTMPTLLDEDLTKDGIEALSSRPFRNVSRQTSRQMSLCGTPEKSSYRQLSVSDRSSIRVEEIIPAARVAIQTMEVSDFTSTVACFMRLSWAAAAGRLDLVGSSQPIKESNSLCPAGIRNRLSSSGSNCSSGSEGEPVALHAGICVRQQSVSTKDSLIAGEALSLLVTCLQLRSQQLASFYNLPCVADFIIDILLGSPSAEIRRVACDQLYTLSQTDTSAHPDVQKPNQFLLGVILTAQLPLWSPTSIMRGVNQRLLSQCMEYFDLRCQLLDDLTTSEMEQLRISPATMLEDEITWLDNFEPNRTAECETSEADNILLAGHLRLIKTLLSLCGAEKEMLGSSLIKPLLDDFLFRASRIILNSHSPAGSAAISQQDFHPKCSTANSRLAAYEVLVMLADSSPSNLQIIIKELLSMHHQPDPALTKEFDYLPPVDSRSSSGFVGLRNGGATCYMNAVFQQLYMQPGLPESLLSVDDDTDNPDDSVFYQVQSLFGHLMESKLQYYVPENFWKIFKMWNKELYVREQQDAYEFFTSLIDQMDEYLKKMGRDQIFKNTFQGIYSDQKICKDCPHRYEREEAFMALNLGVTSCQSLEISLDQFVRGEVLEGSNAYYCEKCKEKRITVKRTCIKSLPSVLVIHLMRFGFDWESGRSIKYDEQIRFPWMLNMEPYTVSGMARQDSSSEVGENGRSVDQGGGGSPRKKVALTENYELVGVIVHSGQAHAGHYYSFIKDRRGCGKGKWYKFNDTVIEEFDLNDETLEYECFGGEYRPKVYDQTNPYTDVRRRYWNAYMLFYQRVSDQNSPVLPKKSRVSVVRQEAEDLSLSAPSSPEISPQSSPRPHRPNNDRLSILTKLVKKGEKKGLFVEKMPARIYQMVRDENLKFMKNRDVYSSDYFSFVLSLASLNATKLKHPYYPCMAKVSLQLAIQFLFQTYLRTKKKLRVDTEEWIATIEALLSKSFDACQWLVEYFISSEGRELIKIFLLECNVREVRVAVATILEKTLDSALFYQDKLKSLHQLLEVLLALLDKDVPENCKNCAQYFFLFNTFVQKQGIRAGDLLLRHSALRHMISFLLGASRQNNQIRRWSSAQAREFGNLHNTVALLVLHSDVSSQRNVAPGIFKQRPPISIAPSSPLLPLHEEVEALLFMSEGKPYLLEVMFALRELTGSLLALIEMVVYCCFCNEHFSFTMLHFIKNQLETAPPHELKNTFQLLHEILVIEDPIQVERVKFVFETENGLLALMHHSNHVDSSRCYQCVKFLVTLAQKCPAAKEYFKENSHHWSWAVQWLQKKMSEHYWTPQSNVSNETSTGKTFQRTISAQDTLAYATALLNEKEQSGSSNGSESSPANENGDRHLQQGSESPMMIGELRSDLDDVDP
Procedure, shortened: as §1

[3] = molecular target: T2, USP25 (UniProt Q9UHP3)
T2 sequence (whole entry): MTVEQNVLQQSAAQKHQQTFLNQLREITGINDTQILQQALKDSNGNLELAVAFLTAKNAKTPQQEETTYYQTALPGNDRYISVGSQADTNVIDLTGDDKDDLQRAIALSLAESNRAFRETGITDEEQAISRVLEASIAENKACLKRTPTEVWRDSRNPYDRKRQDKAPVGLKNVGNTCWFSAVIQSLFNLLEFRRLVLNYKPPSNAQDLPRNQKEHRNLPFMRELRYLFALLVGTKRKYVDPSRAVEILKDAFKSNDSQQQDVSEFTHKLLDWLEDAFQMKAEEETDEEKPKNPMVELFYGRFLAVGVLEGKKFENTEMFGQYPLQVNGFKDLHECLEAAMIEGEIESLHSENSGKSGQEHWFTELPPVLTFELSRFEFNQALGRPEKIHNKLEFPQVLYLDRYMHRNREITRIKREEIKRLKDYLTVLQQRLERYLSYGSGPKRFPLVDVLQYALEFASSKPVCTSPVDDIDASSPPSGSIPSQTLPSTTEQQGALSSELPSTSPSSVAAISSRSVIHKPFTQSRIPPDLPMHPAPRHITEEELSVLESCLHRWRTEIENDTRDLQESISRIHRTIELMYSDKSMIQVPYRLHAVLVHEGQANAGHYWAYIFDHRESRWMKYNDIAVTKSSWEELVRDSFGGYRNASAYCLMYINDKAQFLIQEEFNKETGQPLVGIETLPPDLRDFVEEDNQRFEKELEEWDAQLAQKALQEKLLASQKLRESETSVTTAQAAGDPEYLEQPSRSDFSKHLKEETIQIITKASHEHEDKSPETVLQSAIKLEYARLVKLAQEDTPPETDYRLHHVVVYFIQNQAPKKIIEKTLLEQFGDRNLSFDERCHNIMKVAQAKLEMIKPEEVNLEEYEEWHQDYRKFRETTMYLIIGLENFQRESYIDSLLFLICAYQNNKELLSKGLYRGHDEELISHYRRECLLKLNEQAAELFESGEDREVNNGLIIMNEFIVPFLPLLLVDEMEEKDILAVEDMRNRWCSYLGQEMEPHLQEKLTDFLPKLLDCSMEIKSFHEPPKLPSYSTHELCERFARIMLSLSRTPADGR
Procedure, shortened: as §1

[4] = molecular target: T3, USP28 (UniProt Q96RU2)
T3 sequence (whole entry): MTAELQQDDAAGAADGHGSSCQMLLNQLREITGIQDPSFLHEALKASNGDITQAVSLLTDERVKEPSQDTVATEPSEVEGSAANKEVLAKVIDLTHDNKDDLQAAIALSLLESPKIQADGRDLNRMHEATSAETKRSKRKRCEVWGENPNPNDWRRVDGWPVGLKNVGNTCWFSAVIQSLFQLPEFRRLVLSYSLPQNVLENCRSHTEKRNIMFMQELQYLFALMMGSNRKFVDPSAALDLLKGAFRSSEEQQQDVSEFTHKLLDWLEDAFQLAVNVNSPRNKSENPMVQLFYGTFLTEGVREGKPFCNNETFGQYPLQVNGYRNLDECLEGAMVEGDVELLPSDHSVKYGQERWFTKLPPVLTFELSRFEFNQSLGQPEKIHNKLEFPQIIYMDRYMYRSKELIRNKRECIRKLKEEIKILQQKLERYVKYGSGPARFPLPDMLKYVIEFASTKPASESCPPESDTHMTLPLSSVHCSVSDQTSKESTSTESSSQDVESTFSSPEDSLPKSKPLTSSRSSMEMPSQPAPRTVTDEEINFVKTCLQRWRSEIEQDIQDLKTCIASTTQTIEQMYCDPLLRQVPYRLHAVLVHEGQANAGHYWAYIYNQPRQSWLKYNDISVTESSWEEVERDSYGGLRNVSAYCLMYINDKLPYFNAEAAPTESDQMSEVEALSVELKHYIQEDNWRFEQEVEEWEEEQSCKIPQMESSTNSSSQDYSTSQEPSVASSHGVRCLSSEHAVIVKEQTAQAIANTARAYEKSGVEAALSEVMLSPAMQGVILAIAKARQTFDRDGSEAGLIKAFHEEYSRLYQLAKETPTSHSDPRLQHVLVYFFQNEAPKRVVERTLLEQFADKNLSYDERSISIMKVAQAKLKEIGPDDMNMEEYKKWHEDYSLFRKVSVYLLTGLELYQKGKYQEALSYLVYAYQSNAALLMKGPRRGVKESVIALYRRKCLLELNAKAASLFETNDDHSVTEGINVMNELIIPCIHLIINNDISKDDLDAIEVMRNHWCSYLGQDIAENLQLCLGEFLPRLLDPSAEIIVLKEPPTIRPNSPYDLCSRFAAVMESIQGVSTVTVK
Procedure, shortened: as §1

Question: What does the source list for Cl.O=C(CCl)N1CCC(n2nc3ccccc3n2)CC1?
Answer: log2 ratio of Biotin-Ahx-Ub-VS probe labelling [1]: -0.666; log2 ratio of Biotin-Ahx-Ub-VS probe labelling [2]: -1.08 (active); log2 ratio of Biotin-Ahx-Ub-VS probe labelling [3]: -0.61; log2 ratio of Biotin-Ahx-Ub-VS probe labelling [4]: -0.611
